A short description of test [1]: TOX21_p53_BLA_p2_viability: Viability Assessment in the Tox21 HCT-116 p53 Agonism Beta-lactamase Assay, Phase 2 (AID 2283591).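 Note: compound exposure lasted 16 h at 37 °C; actives lower the ATP signal meaning cytotoxicity.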 The gist of the method: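 HCT-116 p53-bla cells (4000/well) rested 5 h at 37C, then received compounds in DMSO (217-fold dilution) for 16 h at 37C, 5% CO2. After the CCF4 read, CellTiter-Glo was added; ATP luminescence was read after 30 min at room temperature.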

Test [2] is described as follows: TOX21_p53_BLA_p3_viability: Viability Assessment in the Tox21 HCT-116 p53 Agonism Beta-lactamase Assay, Phase 3 (AID 2283593).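 Note: cells exposed to compound for 16 h before reading.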 In short, it runs like this: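 HCT-116 cells (4000/well) rested 5 h at 37C, then got DMSO compounds by pin tool (217-fold dilution) for 16 h at 37C, 5% CO2. After the bla read, CellTiter-Glo was added and luminescence read at 30 min, room temperature.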

Test [3] in a line: TOX21_p53_BLA_p5_viability: Viability Assessment in the Tox21 HCT-116 p53 Agonism Beta-lactamase Assay, Phase 5 (AID 2283600). The gist of the method:
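Seeded cells (4000/well) settle 5 h before compound addition. Plates then incubate 16 h at 37C, receive FRET substrate for 2 h, and finally CellTiter-Glo, with luminescence measured after a 30 min room-temperature incubation.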

The target of test [4] is Cellular tumor antigen p53 (Homo sapiens) (UniProt P04637). Nature of the test: TOX21_p53_BLA_p4_ratio: Tox21 HCT-116 p53 Agonism Beta-lactamase Assay, Ratio, Phase 4 (AID 2283601). In short, it runs like this: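 HCT116 cells carrying an inducible beta-lactamase reporter were plated at 4000 cells/well, rested 5 h, then exposed to compounds in DMSO (217-fold dilution) for 16 h at 37C. CCF4-AM substrate was loaded 2 h at room temperature; 460/530 nm emission ratio scored gain-of-signal versus DMSO.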

The target is the same in test [5]. Nature of the test: TOX21_p53_BLA_p3_ratio: Tox21 HCT-116 p53 Agonism Beta-lactamase Assay, Ratio, Phase 3 (AID 2283596). In short, it runs like this: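 HCT116 p53-bla cells (4000/well) given compound in DMSO (217-fold dilution) after 5 h, incubated 16 h at 37C. CCF4-AM substrate 2 h at room temperature; 460/530 nm emission ratio, gain fitted against DMSO.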
A short description of test [6]: TOX21_p53_BLA_p4_viability: Viability Assessment in the Tox21 HCT-116 p53 Agonism Beta-lactamase Assay, Phase 4 (AID 2283597).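 Note: hits lower the luminescence signal meaning cytotoxicity.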 In short, it runs like this: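 Luminescent ATP readout (CellTiter-Glo, 30 min, room temperature) in the same wells as the p53 bla ratio. HCT116 cells were treated for 16 h at 37C with DMSO-dissolved compounds.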
Test [7] concerns the target Cellular tumor antigen p53 (Homo sapiens) (UniProt P04637). Nature of the test: TOX21_p53_BLA_p5_ratio: Tox21 HCT-116 p53 Agonism Beta-lactamase Assay, Ratio, Phase 5 (AID 2283599). The gist of the method:
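HCT-116 cells carrying a p53-inducible beta-lactamase reporter were seeded at 4000 cells/well and dosed after 5 h with compound in DMSO (217-fold dilution). After 16 h at 37C, CCF4-AM substrate was added for 2 h, and the 460/530 nm emission ratio was scored as gain-of-signal versus DMSO.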

The target of test [8] is PGR (gene 5241) (UniProt P06401). Briefly: TOX21_PR_BLA_Followup_Agonist_ratio: Tox21 HEK293 Progesterone Receptor (PR) Agonism Beta-lactamase Follow-Up Assay, Ratio (AID 2283933). The gist of the method:
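PR-UAS-bla HEK293T cells in medium with 2% charcoal-stripped FBS were dosed after 6 h plating and incubated 16 h at 37C. LiveBLAzer FRET substrate was added for 2 h at room temperature. Cleaved/uncleaved substrate ratio fitted against DMSO; CellTiter-Glo viability run in the same wells.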

The target is the same in test [9]. Nature of the test: TOX21_PR_BLA_Followup_Antagonist_ratio: Tox21 HEK293 Progesterone Receptor (PR) Antagonism Beta-lactamase Follow-Up Assay, Ratio (AID 2283934). In short, it runs like this:
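PR-UAS-bla HEK293T cells, 3,000/well in 2% charcoal-stripped FBS, given compound plus 1nM R5020 agonist for 16 hr at 37C. Beta-lactamase FRET substrate 2 hours, ratio cleaved/uncleaved fluorescence; viability by CellTiter-Glo in same wells.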

Test [10] is described as follows: TOX21_PR_BLA_Followup_Agonist_viability: Viability Assessment in the Tox21 HEK293 Progesterone Receptor (PR) Agonism Beta-lactamase Follow-Up Assay (AID 2283935).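 Note: signal loss means lower viability so actives are cytotoxic.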 In short, it runs like this:
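PR-UAS-bla HEK293T cells in 2% charcoal-stripped FBS medium, plated 6 hr before compound addition, exposed 16 hr at 37C. Viability read by CellTiter-Glo ATP luminescence after 30 min at room temperature, in the same wells as the beta-lactamase readout.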

Test [11] can be described thus: TOX21_PR_BLA_Followup_Antagonist_viability: Viability Assessment in the Tox21 HEK293 Progesterone Receptor (PR) Antagonism Beta-lactamase Follow-Up Assay (AID 2283936).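 Note: hits lower the luminescence signal meaning cytotoxicity.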 The gist of the method:
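PR-UAS-bla HEK293T cells (3,000/well, 2% charcoal-stripped FBS) given compound plus R5020 agonist, 16 h at 37C. CellTiter-Glo added after bla read, 30 min at room temperature; luminescence loss indicates cytotoxicity.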

For test [12], the target named is PGR (gene 5241) (UniProt P06401). Briefly: TOX21_PR_LUC_Followup_Agonist: Tox21 HEK293 Progesterone Receptor (PR) Agonism Luciferase Follow-Up Assay (AID 2283937; active = hit-call score of the fitted dose curve at least 0.9, where 1 is the maximum; inactive = score below 0.9). The gist of the method:
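HEK293-PR-A-luc cells, conditioned 5 days in 10% charcoal-stripped FBS medium, seeded 3,000/well for 5 h, then compound-treated 16 h at 37C. ONE-Glo luminescence read after 30 min at room temperature; gain of signal versus DMSO.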

Test [13] in a line: TOX21_PR_LUC_Followup_Agonist_viability: Viability Assessment in the Tox21 HEK293 Progesterone Receptor (PR) Agonism Luciferase Follow-Up Assay (AID 2283941).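 Note: loss of signal means cytotoxicity so actives lower viability.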 The gist of the method: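 HEK293-PR-A-luc cells, kept in 10% charcoal-stripped FBS medium, were treated with compounds for 16 h at 37C. Viability read as cellular ATP by luciferase-coupled luminescence; loss of signal indicates cytotoxicity.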

A short description of test [14]: CCTE_Harrill_HTTr_Viability_MCF7: CCTE's 6-hour Cell Viability Assessment for the High-Throughput Transcriptomics (HTTr) Platform, in MCF-7 cells cultured in DMEM + 10% fetal bovine serum, Harrill Lab (AID 2284010; active = hit-call score of the fitted dose curve at least 0.9, where 1 is the maximum; inactive = score below 0.9). The gist of the method: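 MCF-7 cells in DMEM + 10% FBS, 384-well, exposed 6 h to an eight-point dilution series. Membrane integrity scored by high-content imaging of propidium iodide exclusion; bidirectional fit versus DMSO.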

Test [15] can be described thus: CCTE_Harrill_HTTr_Apoptosis_MCF7: CCTE's 6-hour Apoptosis Assessment for the High-Throughput Transcriptomics (HTTr) Platform, in MCF-7 cells cultured in DMEM + 10% fetal bovine serum, Harrill Lab (AID 2284011; active = hit-call score of the fitted dose curve at least 0.9, where 1 is the maximum; inactive = score below 0.9). The gist of the method:
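Apoptosis in MCF-7 cells grown in DMEM with 10% fetal bovine serum was scored after a six hour exposure by high content imaging of caspase-3/7 activation (CellEvent Caspase 3/7 Green), with DMSO serving as negative control and baseline.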

The nature of test [16]: CCTE_Harrill_HTTr_CellCount_MCF7: CCTE's Cell Proliferation Assessment for the High-Throughput Transcriptomics (HTTr) Platform, Harrill Lab (AID 2284012).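 Note: cells exposed to compound for six hours; intended direction is loss of nuclei count meaning fewer cells.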 In short, it runs like this:
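MCF7 cells exposed 6 hours to an eight-point dilution series; Hoechst-stained nuclei counted by high-content imaging. Bidirectional curve fitting against DMSO baseline.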

Inconclusive results are not listed. Active and inactive are the calls of the source. Rule for the calls, unless noted: active = hit-call score of the fitted dose curve at least 0.9, where 1 is the maximum; inconclusive = response in the unintended direction; inactive = score below 0.9.

Sequence of Cellular tumor antigen p53 (Homo sapiens) (P04637 whole entry, looked up): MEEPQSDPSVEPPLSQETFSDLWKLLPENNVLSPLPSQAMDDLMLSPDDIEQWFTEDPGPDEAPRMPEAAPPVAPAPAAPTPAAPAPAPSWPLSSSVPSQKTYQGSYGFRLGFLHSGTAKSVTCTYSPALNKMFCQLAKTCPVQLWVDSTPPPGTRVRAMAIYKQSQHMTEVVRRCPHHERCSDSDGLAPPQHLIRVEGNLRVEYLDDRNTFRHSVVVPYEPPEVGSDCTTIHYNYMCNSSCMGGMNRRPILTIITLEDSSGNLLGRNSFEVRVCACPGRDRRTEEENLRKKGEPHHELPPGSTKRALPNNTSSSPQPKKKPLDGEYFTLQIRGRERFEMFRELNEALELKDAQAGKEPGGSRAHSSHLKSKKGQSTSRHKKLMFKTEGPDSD
Sequence of PGR (gene 5241) (P06401 whole entry, looked up): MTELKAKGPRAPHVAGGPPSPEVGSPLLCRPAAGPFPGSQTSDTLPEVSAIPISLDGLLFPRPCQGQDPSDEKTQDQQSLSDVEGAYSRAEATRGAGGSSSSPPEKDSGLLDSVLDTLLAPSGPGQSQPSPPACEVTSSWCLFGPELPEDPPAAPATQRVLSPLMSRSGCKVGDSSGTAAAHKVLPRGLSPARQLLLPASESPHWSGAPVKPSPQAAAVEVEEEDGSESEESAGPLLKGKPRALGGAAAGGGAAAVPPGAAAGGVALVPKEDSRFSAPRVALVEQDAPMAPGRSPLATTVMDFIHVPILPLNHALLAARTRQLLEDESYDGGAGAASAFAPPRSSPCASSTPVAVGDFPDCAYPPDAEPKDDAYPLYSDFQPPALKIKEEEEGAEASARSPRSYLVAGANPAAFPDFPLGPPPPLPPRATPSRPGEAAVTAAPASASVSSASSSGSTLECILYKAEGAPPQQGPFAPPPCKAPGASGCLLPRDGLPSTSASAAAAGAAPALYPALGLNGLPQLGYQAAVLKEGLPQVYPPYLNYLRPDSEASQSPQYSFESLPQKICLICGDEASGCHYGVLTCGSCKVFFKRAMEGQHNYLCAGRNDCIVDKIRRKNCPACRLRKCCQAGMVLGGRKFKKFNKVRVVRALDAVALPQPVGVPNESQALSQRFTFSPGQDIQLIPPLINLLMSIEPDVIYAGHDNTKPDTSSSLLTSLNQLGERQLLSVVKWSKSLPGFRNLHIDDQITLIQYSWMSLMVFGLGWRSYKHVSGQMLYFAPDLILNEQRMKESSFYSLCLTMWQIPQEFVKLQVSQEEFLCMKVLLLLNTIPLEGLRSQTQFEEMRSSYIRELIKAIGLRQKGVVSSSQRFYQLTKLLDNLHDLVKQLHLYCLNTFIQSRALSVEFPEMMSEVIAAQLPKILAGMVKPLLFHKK

As to `O=C(CCc1ccc(O)cc1)c1c(O)cc(O)cc1O`, the outcome in [1], in [2], in test [3] and in test [4] was inactive.

Regarding `CCCC(=O)OC(=O)CCC`, the call in test [1], in test [5], in [6], in test [7], in [3] and in test [4] was inactive.

On to `O=C(Nc1ccc(C(=O)O)c(O)c1)c1ccccc1`, for which the molecule was classed as inactive in test [1], in test [5], in [6], in test [7], in [3] and in [4].

With `CS(=O)(=O)OCCCNCCCOS(C)(=O)=O`, the molecule was called inactive in test [1], in [5], in test [6], in test [7], in test [3] and in [4].

`Cc1cc(C)c(C=C2C(=O)Nc3ccccc32)[nH]1`: the call (in test [1]; in test [2]; in [3]; with PGR (gene 5241) [8]; with PGR (gene 5241) [9]; in test [10]) was inactive. Further, the call (in [11]; in the test with PGR (gene 5241) [12]; in test [13]; in test [14]; in test [16]) was inactive. In addition, in [15], the AC50 is 15.2 µM (active).

In the case of `CC(C)Cc1nccs1`, the molecule was called inactive in test [1], in test [5], in test [6] and in [7].

For the molecule `CN(C)CC/C=C1/c2ccccc2COc2ccc(CC(=O)O)cc21`, the call in test [1], in [5], in [6], in [7], in [3] and in [4] was inactive.

For the molecule `BrCCCCCBr`, the call in [1], in test [5], in test [6], in test [7], in [3] and in test [4] was inactive.

For the molecule `CC(C)(C)C(=O)CC(=O)C(C)(C)C`, the molecule was called inactive in [1], in [5], in test [6] and in test [7].

Take `O=C(O)CNCC(=O)O`: the molecule was classed as inactive in [1], in test [5], in [6], in test [7] and in test [3].

Regarding `Clc1ccc2n[nH]nc2c1`, the molecule was classed as inactive in test [1], in test [5], in test [6], in [3] and in [4]. The AC50 in [7] was 55.7 µM (active).

For `Nc1ncnc2c1ncn2[C@H]1CC[C@@H](CO)O1`, the molecule was classed as inactive in test [1], in test [5], in [6], in [7], in test [3] and in [4].

As to `C[N+](C)(C)CC[N+]1(C)Cc2c(Cl)c(Cl)c(Cl)c(Cl)c2C1`, the molecule was classed as inactive in [1], in [5], in [6], in test [7], in [3] and in [4].

As to `C[C@@]12CCC[C@H]1[C@@H]1CC[C@H]3C[C@@H](O)CC[C@]3(C)[C@H]1CC2`, the call in [1] and in test [5] was inactive.

For the molecule `O.O=C([O-])CC([S-])C(=O)[O-].[Au+].[Na+].[Na+]` (stereo unspecified), the result in [1], in test [5], in test [6] and in test [7] was inactive.

On to `CC(=O)c1ccc2c(c1)N(CCCN(C)C)c1ccccc1S2`, for which the result in [1], in test [5], in [6] and in [7] was inactive.

Regarding `Cc1nc2n(c(=O)c1CCN1CCC(c3noc4cc(F)ccc34)CC1)CCC[C@H]2O`, the molecule was called inactive in test [1], in test [5], in test [6], in [7], in [3] and in test [4].

Turning to `CC1=Nc2ccccc2C1(C)C`, the call in test [1], in [5], in test [6], in test [7], in test [3] and in test [4] was inactive.

For `CN1CCCN=C1/C=C/c1cccs1`, the result in [1], in test [5] and in test [6] was inactive.

For `CCOC(=O)[C@H](CCc1ccccc1)N[C@@H](C)C(=O)N1C(=O)N(C)C[C@H]1C(=O)O`, the outcome in test [1], in test [5], in [6], in test [7] and in test [3] was inactive.

For the molecule `Cc1ncc(CO)c(C=O)c1O`, the molecule was classed as inactive in [1], in test [5], in [6], in [7], in test [3] and in [4].

For `C1COC1`, the molecule was called inactive in test [1], in test [5], in test [6], in test [7] and in test [3].

`Cc1c(C(C)C)c(=O)n(-c2ccccc2)n1C`: the call in test [1], in test [5], in [6], in test [7] and in [3] was inactive.

In the case of `SCCCCCCCCS`, the result in [1], in test [5], in test [6] and in test [7] was inactive.

For `O=[N+]([O-])c1ccccc1CCO`, the outcome in test [1], in test [5], in test [6], in test [7] and in [3] was inactive.

With `CC[C@H](CC[C@@H](C)[C@H]1CC[C@H]2[C@@H]3CC=C4C[C@@H](O)CC[C@]4(C)[C@H]3CC[C@]12C)C(C)C`, the result in test [1], in [5], in [6], in test [7], in test [3] and in test [4] was inactive. Besides, the outcome in [14], in [15] and in test [16] was inactive.

(Values after PubChem BioAssay (EPA / NIEHS).)
